The results in this text go back to PubChem BioAssay (Tox21).

SMILES strings stand for the structures. Records with an inconclusive call do not appear. The source made the active and inactive calls. Unless noted, calls come from the whole dose curve.

Assay [1] is described as follows: Nuclear factor erythroid 2-related factor 2/antioxidant responsive element (Nrf2/ARE) small molecule agonists: qHTS cell viability counter screen in human keratinocytes (AID 1919968; active = well fitted cell-killing curve with a large enough effect in the repeat runs; note: nearly all actives have a fitted effect of over 55% in size; note: potency is the fitted concentration of half-maximal effect). The method, boiled down:
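KeratinoSens cells (HaCaT keratinocytes stably carrying an ARE-luciferase reporter) were seeded at 1,500 cells/well and rested 5 h at 37 C/5% CO2. They were then exposed to compounds in DMSO for 23 h. Viability was read by CellTiter-Fluor fluorescence after 1 h.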

A short description of assay [2]: Nuclear factor erythroid 2-related factor 2/antioxidant responsive element (Nrf2/ARE) small molecule agonists: luciferase reporter gene qHTS assay in human keratinocytes (AID 1919969). Note: nearly all actives have a fitted effect of over 35% in size. Note: potency is the fitted concentration of half-maximal effect. In general terms: A reporter such as luciferase makes a cellular process visible.
For assay [3], the target named is Gonadotropin-releasing hormone receptor (Homo sapiens) (UniProt P30968). The experiment in a line: Human gonadotropin-releasing hormone receptor (GnRHR) small molecule agonists, calcium flux assay in GnRHR-HEK293 cells (AID 1920063). Note: nearly all actives have a fitted effect of over 35% in size. Note: potency is the fitted concentration of half-maximal effect. The method, boiled down:
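HEK293 cells stably expressing human GnRHR were plated 18 h at 37 °C, loaded with calcium dye 1 h at 37 °C, then given compound in agonist mode; fluorescence (Ex/Em 480/540) read kinetically for 3 min at 1 s intervals.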
Background: Calcium flux is commonly read through the fluorescence of an indicator in the cells.

A short description of assay [4]: G protein-coupled receptor (GPCR) small molecule agonists, calcium flux assay: HEK293 wild type cell line counter screen (AID 1920065). The method, boiled down:
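Cells were plated and cultured 18 h at 37 C/5% CO2, then loaded with calcium dye for 1 h at 37 C. Compounds in DMSO were pin-transferred in agonist mode, and fluorescence (Ex/Em 480/540) was read kinetically for 3 min at 1 s intervals.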

Assay [5] is described as follows: p53 small molecule agonists, cell-based qHTS assay with human liver microsomes: qHTS cell viability counter screen (AID 1963579). Note: nearly all actives have a fitted effect of over 45% in size. The procedure, abridged:
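Seed p53RE-bla cells at 4,000 per well; incubate 5 h at 37 C; add compound, human liver microsomes and NADPH; incubate 16 h at 37 C; add CellTiter-Glo; after 30 min at room temperature, read luminescence.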
Background: In qHTS, concentration-response curves come from the screen itself.

Assay [6] in a line: p53 small molecule agonists, cell-based qHTS assay with rat liver microsomes: qHTS cell viability counter screen (AID 1963580). Note: nearly all actives have a fitted effect of over 45% in size. The method, boiled down:
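p53RE-bla HCT-116 cells were exposed 16 h at 37 C to compounds with rat liver microsomes (0.5 mg/mL) and NADPH (0.5 mg/mL). Viability was measured in the same wells as ATP content by CellTiter-Glo luminescence.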

The nature of assay [7]: p53 small molecule agonists, cell-based qHTS assay: qHTS cell viability counter screen (AID 1963581). Note: nearly all actives have a fitted effect of over 45% in size. The procedure, abridged: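 p53RE-bla HCT-116 cells were exposed to compounds for 16 h at 37 C; after the beta-lactamase FRET read in the same wells, CellTiter-Glo was added and luminescence (intracellular ATP) read after 30 min at room temperature.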
Assay [8] is described as follows: cAMP Responsive Elements (CRE) small molecule agonists, cell-based qHTS assay (AID 1963590). The procedure, abridged: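 CRE-bla HEK 293T cells in DMEM with 10% dialyzed FBS, NEAA, pyruvate and 25 mM HEPES were plated 18 h at 37 C/5% CO2, then exposed to compounds in DMSO for 3 h before LiveBLAzer B/G FRET substrate addition.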
Assay [9] addresses Beta-2 adrenergic receptor (Homo sapiens) (UniProt P07550). The assay is described as follows: Adrenergic beta2 receptor (ADRB2) small molecule antagonists, cell-based qHTS assay (AID 1963592). Note: nearly all actives have a fitted effect of over 50% in size. Note: potency is the fitted concentration of half-maximal effect. The procedure, abridged:
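Cells (CHO, stable ADRB2 overexpression) incubated 18-20hr at 37C; compounds added from DMSO; agonist mix (1nM isoproterenol, 100uM IBMX, 25uM Ro-20-1724) added; 0.5hr RT; d2-cAMP and anti-cAMP-cryptate added; 1hr RT; 665/615 nm read.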

Assay [10] concerns the target D(2) dopamine receptor (Homo sapiens) (UniProt P14416). The experiment in a line: Dopamine D2 receptor (DRD2) small molecule antagonists, cell-based qHTS assay (AID 1963595; active = well fitted inhibition curve with a large enough effect in the signal ratio in the repeat runs, with a control signal flat; the % refers to the signal ratio; note: potency is the fitted concentration of half-maximal effect). The method, boiled down:
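Cells were plated and grown for 24 h at 37 °C. Ro20-1724 (0.1 mM final) went in first, then compound for 10 min. NKH477 (200 nM) with quinpirole (12 nM) followed for 30 min at RT, then HTRF detection reagents for 1 h.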

Assay [11] deals with 5-hydroxytryptamine receptor 2A (Homo sapiens) (UniProt P28223). The assay is described as follows: 5-hydroxytryptamine receptor 2A (HTR2A) small molecule antagonists, cell-based qHTS assay (AID 1963586). Note: nearly all actives have a fitted effect of over 45% in size. The procedure, abridged:
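Antagonist-mode intracellular calcium assay: DOI (4 nM) added after 5 min compound pre-incubation at room temperature to dye-loaded HTR2A-CHO cells. Fluorescence followed for 3 min, sampled every second.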

For assay [12] the target is unchanged. The experiment in a line: 5-hydroxytryptamine receptor 2A (HTR2A) small molecule agonists, cell-based qHTS assay (AID 1963587). Note: nearly all actives have a fitted effect of over 30% in size. Note: potency is the fitted concentration of half-maximal effect. The procedure, abridged:
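CHO cells stably expressing human HTR2A, plated 18 h, loaded with calcium dye 1 h at 37 C. Agonist mode: compounds added and intracellular calcium fluorescence recorded kinetically for 2 min at 1 sec intervals.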

The target of assay [13] is Muscarinic acetylcholine receptor M1 (Homo sapiens) (UniProt P11229). The assay is described as follows: Cholinergic receptor muscarinic 1 (CHRM1) small molecule antagonists, cell-based qHTS assay (AID 1963588). Note: nearly all actives have a fitted effect of over 40% in size. Note: potency is the fitted concentration of half-maximal effect. The method, boiled down: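 CHRM1-CHO calcium-flux assay, antagonist mode. Cells were seeded 18 h, dye-loaded 1 h at 37 C and given compound for 5 min at RT, then acetylcholine was added at 50nM. FDSS fluorescence was read 3 min; 15 concentrations, three runs.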

Assay [14] has the same target. The experiment in a line: Cholinergic receptor muscarinic 1 (CHRM1) small molecule agonists, cell-based qHTS assay (AID 1963589). Note: nearly all actives have a fitted effect of over 35% in size. Note: potency is the fitted concentration of half-maximal effect. The method, boiled down: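 CHO cells stably expressing human CHRM1, seeded 18 h at 37 C/5% CO2, dye-loaded 1 h at 37 C, then given compound in agonist mode; intracellular calcium fluorescence read kinetically at 1 s intervals. Fifteen concentrations, three independent runs.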

A short description of assay [15]: cAMP Responsive Elements (CRE) small molecule antagonists, cell-based qHTS assay (AID 1963591; active = well fitted inhibition curve with a large enough effect in the signal ratio in the repeat runs, not every such curve was filed as active; the % refers to the signal ratio). The method, boiled down:
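CRE-bla HEK293T cells were plated 18 h at 37 °C/5% CO2, pinned with compound in DMSO, then stimulated with NKH477 at 0.25 uM final for 3 h. LiveBLAzer B/G FRET substrate was added and plates incubated 2 h at room temperature.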

Assay [16] addresses D(2) dopamine receptor (Homo sapiens) (UniProt P14416). The assay is described as follows: Dopamine D2 receptor (DRD2) small molecule agonists, cell-based qHTS assay (AID 1963594). Note: nearly all actives have a fitted effect of over 35% in size. The method, boiled down:
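HEK293 cells stably expressing human DRD2, pre-treated with PDE inhibitor Ro20-1724 (0.1 mM final) and compound 10 min at room temperature, then stimulated with NKH477 (200nM […]) for 30 min. cAMP read by HTRF (665/620 nm).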

The nature of assay [17]: p53 small molecule agonists, cell-based qHTS assay with rat liver microsomes (AID 1963578). The procedure, abridged: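 Fluorescence from a beta-lactamase reporter under a p53 response element was measured after cells had been incubated 16 h at 37 C with test compound and rat liver microsomes plus NADPH (0.5 mg/mL final each).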
A short description of assay [18]: p53 small molecule agonists, cell-based qHTS assay (AID 1963582; active = well fitted activation curve with a large enough effect in the signal ratio in the repeat runs, not every such curve was filed as active; the % refers to the signal ratio). The procedure, abridged:
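p53RE-bla beta-lactamase reporter cells rested 5 h at 37 C/5% CO2, then received compounds in DMSO by pin transfer and were incubated 16 h at 37 C. LiveBLAzer B/G FRET substrate was loaded for 2 h at room temperature before fluorescence reading.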

In assay [19] the target is Beta-2 adrenergic receptor (Homo sapiens) (UniProt P07550). The assay is described as follows: Adrenergic beta2 receptor (ADRB2) small molecule agonists, cell-based qHTS assay (AID 1963593).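 Note: CHO cells stably overexpressing human ADRB2.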 The procedure, abridged:
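CHO cells stably over-expressing ADRB2 were plated overnight at 37C, then dosed with compounds plus a stimulation mix containing 100uM IBMX and 25uM Ro-20-1724 for 0.5hr at room temperature. cAMP was measured by HTRF competition, 1hr.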

5-hydroxytryptamine receptor 2A (Homo sapiens), sequence (P28223 whole entry, looked up): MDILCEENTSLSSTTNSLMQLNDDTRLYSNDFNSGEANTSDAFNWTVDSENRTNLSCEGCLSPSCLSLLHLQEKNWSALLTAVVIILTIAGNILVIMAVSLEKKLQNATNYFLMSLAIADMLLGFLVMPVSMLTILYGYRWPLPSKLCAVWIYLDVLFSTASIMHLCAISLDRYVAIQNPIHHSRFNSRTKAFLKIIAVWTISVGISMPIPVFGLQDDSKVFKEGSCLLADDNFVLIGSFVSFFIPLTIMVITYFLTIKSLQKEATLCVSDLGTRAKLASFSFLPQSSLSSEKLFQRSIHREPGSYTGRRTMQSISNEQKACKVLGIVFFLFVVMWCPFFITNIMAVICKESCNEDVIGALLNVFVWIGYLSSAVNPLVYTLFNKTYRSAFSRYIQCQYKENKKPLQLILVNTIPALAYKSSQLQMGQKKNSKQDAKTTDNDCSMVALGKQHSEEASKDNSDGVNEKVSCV
Muscarinic acetylcholine receptor M1 (Homo sapiens), sequence (P11229 whole entry, looked up): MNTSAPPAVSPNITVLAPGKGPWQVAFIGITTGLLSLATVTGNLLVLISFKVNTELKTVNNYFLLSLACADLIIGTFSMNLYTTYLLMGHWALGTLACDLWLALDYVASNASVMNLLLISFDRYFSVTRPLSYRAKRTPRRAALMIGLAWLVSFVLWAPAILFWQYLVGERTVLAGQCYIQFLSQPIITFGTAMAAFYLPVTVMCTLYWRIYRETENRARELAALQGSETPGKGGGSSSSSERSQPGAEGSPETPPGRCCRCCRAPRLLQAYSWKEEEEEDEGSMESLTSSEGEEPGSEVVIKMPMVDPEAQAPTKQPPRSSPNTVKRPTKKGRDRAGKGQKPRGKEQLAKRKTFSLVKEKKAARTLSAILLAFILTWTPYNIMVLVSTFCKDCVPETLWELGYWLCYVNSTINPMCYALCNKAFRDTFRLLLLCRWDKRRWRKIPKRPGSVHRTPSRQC
Gonadotropin-releasing hormone receptor (Homo sapiens), sequence (P30968 whole entry, looked up): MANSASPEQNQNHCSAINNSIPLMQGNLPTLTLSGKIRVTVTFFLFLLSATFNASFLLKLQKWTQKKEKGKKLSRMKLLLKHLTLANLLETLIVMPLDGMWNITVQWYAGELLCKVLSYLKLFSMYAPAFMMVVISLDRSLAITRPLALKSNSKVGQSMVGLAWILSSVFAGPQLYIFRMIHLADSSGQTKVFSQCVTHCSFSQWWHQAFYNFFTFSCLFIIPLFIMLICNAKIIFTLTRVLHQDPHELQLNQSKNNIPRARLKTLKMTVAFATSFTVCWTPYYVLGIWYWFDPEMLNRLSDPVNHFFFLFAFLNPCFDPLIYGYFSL
Beta-2 adrenergic receptor (Homo sapiens), sequence (P07550 whole entry, looked up): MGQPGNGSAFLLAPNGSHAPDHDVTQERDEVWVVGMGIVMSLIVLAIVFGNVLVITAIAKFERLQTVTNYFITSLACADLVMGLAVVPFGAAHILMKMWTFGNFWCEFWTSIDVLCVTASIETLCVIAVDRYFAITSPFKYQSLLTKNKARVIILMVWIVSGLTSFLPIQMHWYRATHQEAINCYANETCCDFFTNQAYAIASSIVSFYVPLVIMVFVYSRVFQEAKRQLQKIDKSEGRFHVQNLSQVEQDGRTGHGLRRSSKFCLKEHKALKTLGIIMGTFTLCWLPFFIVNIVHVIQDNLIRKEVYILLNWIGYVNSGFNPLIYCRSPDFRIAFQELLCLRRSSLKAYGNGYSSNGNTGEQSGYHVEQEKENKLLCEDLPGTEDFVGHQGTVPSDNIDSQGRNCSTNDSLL
D(2) dopamine receptor (Homo sapiens), sequence (P14416 whole entry, looked up): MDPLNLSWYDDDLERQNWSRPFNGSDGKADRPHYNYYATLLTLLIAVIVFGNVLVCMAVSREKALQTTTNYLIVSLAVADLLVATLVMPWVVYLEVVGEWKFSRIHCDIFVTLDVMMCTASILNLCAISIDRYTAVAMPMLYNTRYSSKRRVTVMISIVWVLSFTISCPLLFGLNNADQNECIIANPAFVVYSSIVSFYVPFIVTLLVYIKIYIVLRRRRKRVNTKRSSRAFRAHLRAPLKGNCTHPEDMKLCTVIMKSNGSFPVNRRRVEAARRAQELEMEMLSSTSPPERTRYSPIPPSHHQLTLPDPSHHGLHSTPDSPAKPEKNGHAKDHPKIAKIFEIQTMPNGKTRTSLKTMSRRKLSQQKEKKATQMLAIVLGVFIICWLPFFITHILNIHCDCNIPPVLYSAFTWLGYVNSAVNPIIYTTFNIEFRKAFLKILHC

In the case of `O=C(O)CO`, the Potency entry in [1], in assay [2], in assay [3], in assay [4], in [5] and in assay [6] was “inactive” each time. The Potency result in [7], in [8], in assay [9] and in assay [10] was “inactive” each time.

As to `CO[Si](C)(OC)OC`, the Potency entry in assay [1], in assay [2], in [3], in [4], in assay [6] and in [7] was “inactive” throughout. In addition, the Potency result in assay [11], in assay [12], in assay [13], in [14], in assay [15] and in assay [9] was “inactive” in each case. The Potency result in [16] and in assay [10] was “inactive” in each case.

Consider `CN[C@@H]1[C@@H](O)[C@@H](O[C@@H]2[C@H](O)[C@H](O[C@H]3OC(CN)=CC[C@H]3N)[C@@H](N)C[C@H]2N)OCC1(C)O` (stereo partly drawn), for which the Potency entry in assay [1], in assay [2], in [3], in [4], in assay [5] and in assay [6] was “inactive” throughout. The Potency entry in [7], in assay [8], in [15], in assay [16] and in assay [10] was “inactive” throughout. Besides, the Potency in [9] was 2.66 µM (active).

With `Cc1ccc(S(=O)(=O)C(I)I)cc1`, the Potency in assay [1] was 27.3 µM (active); in [2], 6.11 µM (active); in [3], 38.9 µM (active); in [12], 54.9 µM (active); in assay [13], 18.8 µM (active); in [10] it was 30.6 µM (active). Further, the Potency entry in assay [17], in assay [11], in assay [9] and in assay [16] was “inactive” in each case.

For `CCCCCCCCCCCCN1CCCCCC1=O`, in [1], the Potency is 61.1 µM (active). Further, the Potency result in [2], in [3], in assay [4], in assay [17], in [5] and in assay [6] was “inactive” throughout. Also, the Potency result in [18], in [11], in assay [12], in assay [14], in [8] and in [15] was “inactive” throughout. In addition, the Potency result in assay [9], in [19], in assay [16] and in [10] was “inactive” each time.

For the compound `O=C(Nc1cccc(Cl)c1)OCC#CCCl`, the Potency in [1] is 17.2 µM (active); in [2] it was 12.2 µM (active). Besides, the Potency entry in assay [3], in [4], in assay [5], in [6], in assay [11] and in [12] was “inactive” throughout. In addition, the Potency entry in [13], in [14], in assay [9], in [19], in assay [16] and in [10] was “inactive” throughout.

On to `CC(=O)OC(C)C[N+](C)(C)C` (stereo not drawn), for which the Potency result in assay [1], in assay [2], in assay [4], in [17], in assay [5] and in assay [6] was “inactive” throughout. Besides, the Potency entry in assay [18], in [11], in assay [12], in assay [8], in assay [15] and in assay [9] was “inactive” throughout. Besides, the Potency result in [16] was “inactive”. The values for the Potency in [3] and in [14] were 1.07 µM (active) and 0.151 µM (active), respectively.

In the case of `Cc1ccc(NC=O)c(C)c1`, the Potency result in assay [1], in assay [2], in assay [3], in [4], in assay [5] and in [6] was “inactive” each time. The Potency result in assay [7], in assay [11], in assay [12], in [13], in [14] and in [8] was “inactive” throughout. The Potency result in assay [9], in [19], in [16] and in assay [10] was “inactive” throughout.
